Records with an inconclusive call do not appear. The source made the active and inactive calls. The calls were made as follows: active = hit-call score of the fitted dose curve at least 0.9, where 1 is the maximum; inconclusive = response in the unintended direction; inactive = score below 0.9.
Assays:
[1] = TOX21_p53_BLA_p2_viability: Viability Assessment in the Tox21 HCT-116 p53 Agonism Beta-lactamase Assay, Phase 2 (AID 2283591);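 also: compound exposure lasted 16 h at 37 °C; actives lower the ATP signal meaning cytotoxicity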
In short: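 Cytotoxicity readout: CellTiter-Glo ATP luminescence, 30 min at room temperature, after the beta-lactamase read. Cells were HCT116 exposed 16 h at 37C to compounds pin-transferred at 217-fold dilution from DMSO stocks.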

[2] = target: Cellular tumor antigen p53 (Homo sapiens) (UniProt P04637); assay: TOX21_p53_BLA_p2_ratio: Tox21 HCT-116 p53 Agonism Beta-lactamase Assay, Ratio, Phase 2 (AID 2283592)
In short: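 Gain-of-signal p53 agonism was scored from the beta-lactamase FRET ratio (460/530 nm, 405 nm excitation) in HCT116 cells treated 16 h at 37C, 5% CO2, with DMSO serving as negative control and baseline.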

[3] = TOX21_p53_BLA_p3_viability: Viability Assessment in the Tox21 HCT-116 p53 Agonism Beta-lactamase Assay, Phase 3 (AID 2283593);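 also: cells exposed to compound for 16 h before reading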
In short: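 Cellular ATP was quantified by CellTiter-Glo luminescence, read after 30 min at room temperature. Beforehand, HCT116 cells (4000/well) received compound 5 h post-seeding, 217-fold diluted from DMSO, then incubated 16 h at 37C.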

[4] = target: Cellular tumor antigen p53 (Homo sapiens) (UniProt P04637); assay: TOX21_p53_BLA_p3_ratio: Tox21 HCT-116 p53 Agonism Beta-lactamase Assay, Ratio, Phase 3 (AID 2283596)
In short: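 HCT116 p53-bla cells (4000/well) given compound in DMSO (217-fold dilution) after 5 h, incubated 16 h at 37C. CCF4-AM substrate 2 h at room temperature; 460/530 nm emission ratio, gain fitted against DMSO.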

[5] = TOX21_p53_BLA_p4_viability: Viability Assessment in the Tox21 HCT-116 p53 Agonism Beta-lactamase Assay, Phase 4 (AID 2283597);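 also: hits lower the luminescence signal meaning cytotoxicity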
In short: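 Following a 16 h exposure at 37C, the treated HCT116 wells were first read for the FRET ratio. They were then lysed with CellTiter-Glo, and ATP luminescence was recorded after 30 min at room temperature.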

[6] = target: Cellular tumor antigen p53 (Homo sapiens) (UniProt P04637); assay: TOX21_p53_BLA_p5_ratio: Tox21 HCT-116 p53 Agonism Beta-lactamase Assay, Ratio, Phase 5 (AID 2283599)
In short: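 Beta-lactamase reporter ratio (blue 460 nm over green 530 nm, 405 nm excitation) after 2 h CCF4-AM loading, in HCT-116 cells exposed 16 h at 37 C to compounds pinned at 217-fold dilution. Increases relative to DMSO baseline scored.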

[7] = TOX21_p53_BLA_p5_viability: Viability Assessment in the Tox21 HCT-116 p53 Agonism Beta-lactamase Assay, Phase 5 (AID 2283600)
In short: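 After the 460/530 nm beta-lactamase measurement, the wells received an ATP-detection luciferase reagent; signal was read 30 min later at RT. Compound treatment lasted 16 h on cells pre-incubated 5 h post-seeding.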

[8] = target: Cellular tumor antigen p53 (Homo sapiens) (UniProt P04637); assay: TOX21_p53_BLA_p4_ratio: Tox21 HCT-116 p53 Agonism Beta-lactamase Assay, Ratio, Phase 4 (AID 2283601)
In short: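 Signal is the blue/green (460nm/530nm) ratio of cleaved versus uncleaved CCF4-AM substrate, read after 2 h substrate loading. Cells were HCT116 carrying the p53-responsive beta-lactamase reporter, dosed 16 h at 37C, 5% CO2; CellTiter-Glo measured in parallel.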

Measured: AC50

Cellular tumor antigen p53 (Homo sapiens), sequence (P04637 whole entry, looked up): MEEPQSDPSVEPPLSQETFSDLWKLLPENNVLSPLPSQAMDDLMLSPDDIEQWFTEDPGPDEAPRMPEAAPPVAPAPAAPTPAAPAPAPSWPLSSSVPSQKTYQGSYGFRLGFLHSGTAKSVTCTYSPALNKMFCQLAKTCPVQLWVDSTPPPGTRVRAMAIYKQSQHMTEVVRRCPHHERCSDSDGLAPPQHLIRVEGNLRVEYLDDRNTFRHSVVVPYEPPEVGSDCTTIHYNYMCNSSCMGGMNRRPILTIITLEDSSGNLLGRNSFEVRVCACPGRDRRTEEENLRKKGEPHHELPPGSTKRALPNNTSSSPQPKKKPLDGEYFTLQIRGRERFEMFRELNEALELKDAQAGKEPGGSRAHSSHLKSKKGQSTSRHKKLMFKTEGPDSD

OC[C@@H](O)[C@@H](O[C@@H]1O[C@H](CO)[C@H](O)[C@H](O)[C@H]1O)[C@H](O)[C@@H](O)CO
inactive: all assays above

Nc1ccc(S(=O)(=O)Nc2ccc(Cl)nn2)cc1
inactive: all assays above

CCc1cccc(CC)c1NC(=O)CN(CC(=O)O)CC(=O)O
inactive: all assays above

c1cc(OCC2CO2)cc(OCC2CO2)c1 (stereo not drawn)
inactive: [1] | [5] | [7]
active: [2] 14.3 µM | [3] 70.3 µM | [4] 20.4 µM | [6] 14.3 µM | [8] 63.2 µM

N#CCc1cccc(C(F)(F)F)c1
inactive: all assays above

CCCCCCCC(=O)CC[C@@H]1[C@@H](C/C=C\CCCC(=O)OC(C)C)[C@@H](O)C[C@H]1O
active: [1] 36.2 µM | [2] 43.7 µM | [3] 43.7 µM | [5] 23 µM | [6] 43 µM | [7] 41.9 µM | [8] 43.6 µM
inactive: [4]

O=c1c(-c2ccccc2)c1-c1ccccc1
active: [2] 23.8 µM | [4] 22.2 µM
inactive: all other assays above

CCCCc1oc2ccc(NS(C)(=O)=O)cc2c1C(=O)c1ccc(OCCCN(CCCC)CCCC)cc1
active: [1] 34.7 µM | [3] 34.6 µM | [4] 43.7 µM | [5] 23.7 µM | [8] 43.1 µM
inactive: [2] | [6] | [7]

CCOc1ccc(Cc2nccc3cc(OCC)c(OCC)cc23)cc1OCC
inactive: all assays above

CCNC(=O)N1CCN(CCCC(c2ccc(F)cc2)c2ccc(F)cc2)CC1
inactive: all assays above

CCCCCCCCCCCCCCCCOCCOCCOCCOCCOCCOCCOCCOCCOCCOCCOCCOCCOCCOCCOCCOCCOCCOCCOCCOCCO
active: [1] 30.1 µM | [2] 29.5 µM | [3] 6.03 µM | [4] 11.7 µM | [5] 34.5 µM | [6] 41.4 µM | [7] 33.3 µM | [8] 43.5 µM

O=C1C(=O)c2ccccc2C(O)=C1C1CCC(c2ccc(Cl)cc2)CC1 (stereo not drawn)
active: [2] 10.3 µM | [4] 1.61 µM | [6] 10.3 µM
inactive: all other assays above

CCN1/C(=C/C=C/c2sc3ccccc3[n+]2CC)Sc2ccccc21
active: [2] 9.06 µM | [3] 4.58 µM | [4] 23.5 µM | [5] 20 µM | [6] 11.5 µM | [8] 12.9 µM
inactive: [1] | [7]

CC(=O)NCc1c(I)c(NC(C)=O)c(I)c(C(=O)O)c1I
inactive: all assays above

CCC(=O)O[C@]1(C(=O)SCF)[C@H](C)C[C@H]2[C@@H]3C[C@H](F)C4=CC(=O)C=C[C@]4(C)[C@@]3(F)[C@@H](O)C[C@@]21C
inactive: all assays above

CCOc1ccc([N+](=O)[O-])cc1
inactive: [1] | [2]
active: [3] 70.9 µM | [4] 80.9 µM | [5] 46.7 µM | [6] 84.9 µM | [7] 61.1 µM | [8] 81.5 µM

CCC(=O)O[C@]1(C(=O)CCl)[C@@H](C)C[C@H]2[C@@H]3C[C@H](F)C4=CC(=O)C=C[C@]4(C)[C@@]3(F)[C@@H](O)C[C@@]21C
inactive: all assays above

NC(=O)NS(=O)(=O)c1ccc(N)cc1
inactive: all assays above

CC(=C(CCO)SSC(CCO)=C(C)N(C=O)Cc1cnc(C)nc1N)N(C=O)Cc1cnc(C)nc1N
inactive: all assays above

CCCCCCCCCCCCOCCOCCOCCOCCOCCOCCOCCOCCOCCO
active: [1] 31.5 µM | [2] 13.5 µM | [3] 27 µM | [4] 19.7 µM | [5] 20 µM | [6] 36.9 µM | [7] 23 µM | [8] 37.7 µM

CCC(C)(C)c1ccc(CC(C)CN2C[C@@H](C)O[C@@H](C)C2)cc1 (stereo partly drawn)
active: [5] 32.7 µM
inactive: all other assays above

CCOC(=O)Nc1ccc(NCc2ccc(F)cc2)nc1N
inactive: all assays above

O=C(CCS)OCC(COC(=O)CCS)(COC(=O)CCS)COC(=O)CCS
active: [4] 15.7 µM
inactive: all other assays above

O=C(O)CCCl
inactive: all assays above

Nc1ccc(C(=O)Nc2ccccc2N)cc1
active: [2] 12.6 µM | [4] 21.1 µM | [5] 20.9 µM
inactive: all other assays above

CC[C@@H](C(=O)O)[C@@H]1O[C@@H]([C@@H](C)[C@H](O)[C@H](C)C(=O)[C@H](CC)[C@H]2O[C@]3(C=C[C@@H](O)[C@]4(CC[C@@](C)([C@H]5CC[C@](O)(CC)[C@H](C)O5)O4)O3)[C@H](C)C[C@@H]2C)[C@@H](C)C[C@@H]1C
active: [2] 4.53 µM | [4] 7.64 µM | [6] 7.63 µM | [8] 5.21 µM
inactive: all other assays above

CC[C@@]1([C@@H]2O[C@@H]([C@H]3O[C@@](O)(CO)[C@H](C)C[C@@H]3C)C[C@@H]2C)CC[C@H]([C@]2(C)CC[C@]3(C[C@H](O)[C@@H](C)[C@@H]([C@@H](C)[C@@H](OC)[C@H](C)C(=O)O)O3)O2)O1 (stereo in doubt)
inactive: all assays above

CC(=O)c1cccc([N+](=O)[O-])c1
inactive: all assays above

CCCCCCCCC(CCCCCC)C(=O)O (stereo not drawn)
active: [3] 65.9 µM
inactive: all other assays above

CC1=CC(C)(C)Nc2ccccc21
inactive: all assays above

CCc1oc2ccccc2c1C(=O)c1cc(I)c(O)c(I)c1
active: [1] 23 µM | [2] 7.59 µM | [3] 26.1 µM | [4] 20.8 µM | [5] 11 µM | [7] 24.1 µM | [8] 6.73 µM
inactive: [6]

O=C1C(c2[nH]c3ccccc3c2O)=Nc2ccccc21
inactive: all assays above

O=C(O)Cc1cn(-c2ccccc2)nc1-c1ccc(Cl)cc1
inactive: all assays above

CC(C)(C)C(=O)C(Oc1ccc(Cl)cc1)n1ccnc1 (stereo not drawn)
inactive: all assays above

N=C1N=C(N)c2cc3ccccc3cc21
active: [1] 23.6 µM | [2] 11.6 µM | [3] 38.5 µM | [4] 18.5 µM | [5] 21 µM | [6] 15 µM | [7] 27.4 µM | [8] 19.8 µM

Cn1cnc2c(F)c(Nc3ccc(Br)cc3Cl)c(C(=O)NOCCO)cc21
inactive: all assays above

CCCCCCCC[N+](CCCCCCCC)(CCCCCCCC)CCCCCCCC
active: [1] 18.9 µM | [2] 54.8 µM | [3] 29.3 µM | [4] 56.2 µM | [5] 36.2 µM | [6] 64.1 µM | [7] 34 µM | [8] 64.5 µM

CC(O)COC(C)(C)C (stereo not drawn)
inactive: all assays above

C[C@@H]1CN(CCCn2c3ccccc3c3ccccc32)C[C@H](C)N1
active: [5] 28.9 µM
inactive: all other assays above

Nc1nc(Cl)nc2c1ncn2[C@@H]1O[C@H](CO)[C@@H](O)[C@@H]1F
active: [2] 0.119 µM | [4] 0.117 µM | [6] 0.112 µM | [8] 0.155 µM
inactive: [1] | [3] | [5] | [7]

CCN(CC)C(=O)/C(C#N)=C/c1cc(O)c(O)c([N+](=O)[O-])c1
active: [2] 33.7 µM
inactive: all other assays above
